# Compound activity as filed in PubChem BioAssay.
# Rows were chosen to be rich in hits. Some 15% of all compounds tested hit in one or more screens of this group.
# ELG1 DNA repair: inhibitors of ELG1-dependent DNA repair in HEK293T cells. Potency, µM (top dose mostly 46.1 µM), most hits filed as inhibitors. HEK293T ELG1-luciferase reporter, luminescence, 16 h; DNA damage induced by 5-fluorouridine. 330,000 compounds, 2.3% hits; further: nearly all actives have a fitted effect of over 55% in size
#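 DMSO vehicle served as the neutral condition. Each well held 2,000 cells given 5-fluorouridine plus compound; after 16 hr at 37 °C/5% CO2, ONE-Glo was added and luciferase measured 30 min later.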
# TDP1 cell CPT: growth inhibition of DT40 Tdp1-/-;hTDP1 cells with camptothecin (screen for TDP1 inhibitors) | Potency, µM (doses to about 46.2 µM), actives largely listed as inhibitors | chicken DT40 Tdp1-/-;hTDP1 cells + 20 nM CPT, ATP luminescence, 48 h | 420,000 compounds, 12% hits; further: nearly all actives have a fitted effect of over 55% in size
#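 Cell growth measured by CellTiter-Glo luminescence after a minimum 48 h, 37 C compound exposure with 20 nM CPT in Tdp1-knockout DT40 cells stably expressing hTDP1, seeded 400/well; qHTS titration format.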
# RORgamma inh: ROR gamma (mouse) transcription inhibition; P51450; Potency, µM (titrated, usually from 53.6 µM), hits mostly inhibitors; AID 2551; Drosophila S2 Gal4-RORgamma UAS-luciferase reporter, 20 h; 310,000 compounds, 5.4% hits; further: nearly all actives have a fitted effect of over 60% in size
# Target sequence (P51450 whole entry, looked up, the tested form may be a part): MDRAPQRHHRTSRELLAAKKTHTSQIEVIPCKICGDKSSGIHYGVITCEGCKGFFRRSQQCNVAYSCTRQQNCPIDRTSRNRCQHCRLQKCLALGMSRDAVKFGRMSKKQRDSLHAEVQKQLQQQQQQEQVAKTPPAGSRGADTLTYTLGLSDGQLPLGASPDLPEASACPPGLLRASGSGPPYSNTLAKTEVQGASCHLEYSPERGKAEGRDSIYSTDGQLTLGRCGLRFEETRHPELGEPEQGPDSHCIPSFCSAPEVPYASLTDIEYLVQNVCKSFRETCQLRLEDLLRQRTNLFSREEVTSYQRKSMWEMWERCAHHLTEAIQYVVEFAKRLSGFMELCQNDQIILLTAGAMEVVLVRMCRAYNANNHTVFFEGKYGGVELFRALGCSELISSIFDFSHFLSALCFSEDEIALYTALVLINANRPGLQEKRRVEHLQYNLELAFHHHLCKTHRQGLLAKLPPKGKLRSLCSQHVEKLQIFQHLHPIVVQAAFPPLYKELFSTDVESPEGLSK
#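 A Gal4/UAS one-hybrid system in insect cells: metallothionein-promoter Gal4–ROR gamma fusion plus Photinus luciferase reporter. Copper sulfate 700 uM final, 20 hr ambient incubation, luminescent detection after 10 min with reagent.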
# DT40 TDP1 no CPT: qHTS for Inhibitors of human tyrosyl-DNA phosphodiesterase 1 (TDP1): qHTS in cells in absence of CPT | DT40 Tdp1-/- hTDP1 cells, no CPT, ATP luminescence, 48 h | Potency, µM (top dose mostly 46.2 µM), most hits filed as inhibitors | 420,000 compounds, 15% hits | AID 686978, 2013; further: nearly all actives have a fitted effect of over 55% in size
#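 Growth of hTDP1-complemented DT40 Tdp1-knockout cells is measured by ATP luminescence after at least 48 hr compound exposure at 37 °C, with DMSO substituting for the 20 nM CPT used in the parallel screen.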
# VP16 counter: counter-screen for ROR gamma inhibitors: Gal4-VP16 reporter | Drosophila S2 Gal4-VP16 UAS-luciferase, luminescence, 20 h | Potency, µM (highest dose often 53.6 µM), usual class: inhibitors | 310,000 compounds, 3.5% hits;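 further: Gal4-VP16 expression switched on by copper sulfate through the metallothionein promoter; nearly all actives have a fitted effect of over 50% in size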
# ALOX12 inh: ALOX12 (human) lipoxygenase inhibition; P18054; purified 12hLO, xylenol orange hydroperoxide absorbance; Potency, µM (top dose mostly 108 µM), most hits filed as inhibitors; 580,000 compounds, 1.1% hits
#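 Purified human 12hLO (150 nM final) in 25 mM Hepes, 0.01% Triton X-100, pH 7.0 was preincubated 15 min at room temperature with compound. Then 40 uM arachidonic acid was added, 30 min. Hydroperoxide was read by Fe-XO absorbance ratio 573/405 nm.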
# A number is an active result; n = inactive; u = inconclusive; x = no result given. The call rests on the fitted dose curve; in most records, active means well fitted curve in the direction sought with a large enough effect; inconclusive means small, poorly fitted or top-dose-only effect, or another doubt; inactive means no such curve, though single readings can be large; an effect the other way counts as inactive or inconclusive.
SMILES,ELG1 DNA repair,TDP1 cell CPT,RORgamma inh,DT40 TDP1 no CPT,VP16 counter,ALOX12 inh
OCCCNc1nc(-c2ccc(Br)cc2)nnc1-c1ccc(Cl)cc1,n,23µM,u,u,n,n
CCN(CC)C(=O)c1cc2c(=O)n3cccc(C)c3nc2n1C,u,n,n,u,n,n
Cc1cccc(OCc2nnc(SCC(=O)c3cc(C)n(-c4cc(C)on4)c3C)o2)c1,x,x,x,x,x,n
Cn1ccnc1CNCC1(COc2cnccn2)C[C@@H](O)[C@@H](O)C1 (stereo not given in full),x,x,x,x,x,n
Cc1ccccc1C(=O)Nc1c(C(=O)N2CCN(Cc3ccccc3)CC2)oc2ccccc12,x,x,x,x,x,n
NC(=O)c1cccc(-c2coc3c(C(=O)NC4CCCCC4)cccc23)c1,x,u,x,8.2µM,x,n
Cc1cc(C)n(CC(=O)Nc2cc(F)ccc2F)c(=O)c1C#N,x,x,x,x,x,n
O=[N+]([O-])c1cccc2c(N3CCCC3)ccnc12,u,8.2µM,n,8.2µM,u,n
CC(=NNC(=S)N1CCCCC1)c1ccccn1,x,0.026µM,x,0.0082µM,x,45µM
CCOc1ccc(Cl)cc1/C=N/NC(=O)c1ccccc1,n,n,n,n,n,n
N/C(=N\O)c1ccc([N+](=O)[O-])s1,u,u,n,u,n,n
CCCc1nc2c(Cl)cc(C(F)(F)F)cn2c1Cc1ccc(OC)cc1C,x,21µM,x,16µM,x,n
COCCN1C(=O)CS(=O)(=O)C12CCN(C(=O)c1ccc(Cl)cc1)CC2,x,x,x,x,x,n
Cc1cc(C)cc(-n2ccn3c(SCC(=O)c4ccc(Br)cc4)nnc3c2=O)c1,x,x,x,x,x,n
O=C(O)c1cccc(NCc2ccc(Cl)cc2)c1,x,x,x,x,x,n
CC(C)=CCN1CCN(CC2CCCO2)CC1 (stereo not given),x,x,x,x,x,n
O=C(O)CC(CCc1ccccc1)OC1OC(CO)C(O)C(O)C1O (stereo not given),n,n,n,n,n,45µM
CN(C(=O)c1cccc(NC(=O)Cc2ccc(NC(=O)C3CCN(C(=O)CCc4ccccc4)CC3)cc2)c1)C1CCCCC1,x,20.6µM,x,14.6µM,x,n
COc1ccc(Cl)cc1Nc1nc(-c2sc(NC(=O)C(C)(C)C)nc2C)cs1,u,5.2µM,u,3.7µM,7.1µM,u
Cc1cccc(OCCNC(=O)c2ccc(Oc3ccc(C(F)(F)F)cc3[N+](=O)[O-])cc2)c1,n,n,n,n,n,n
CC(C)(C)c1ccccc1OCCOCCNCc1ccccc1,n,16µM,n,13µM,n,n
COc1ccc(S(=O)(=O)N(CC(=O)Nc2ccc(OC)cc2OC)c2ccc(Cl)cc2)cc1,x,23µM,x,26µM,x,n
CCC(C)NCC(=O)Nc1ccc(-c2nc3cc(NC(=O)CNC(C)CC)ccc3o2)cc1 (stereo not given),n,6.5µM,n,7.3µM,n,n
COc1ccc(C(=O)N(Cc2ccco2)Cc2ccccc2F)cc1Cl,x,21µM,x,16µM,x,u
COc1ccc(Br)cc1CC1C(=O)Nc2ccccc21 (stereo not given),x,8.2µM,x,7.3µM,x,u
SMILES,ELG1 DNA repair,TDP1 cell CPT,RORgamma inh,DT40 TDP1 no CPT,VP16 counter,ALOX12 inh
CCOC(=O)C1=C[C@@H](CC)N(S(=O)(=O)c2ccc(C)cc2)[C@H]1c1cccc(Cl)c1,x,u,x,21µM,x,n
CS(=O)(=O)N(CC(=O)Nc1ccc(CC#N)cc1)c1ccc(C23CC4CC(CC(C4)C2)C3)cc1,u,u,n,16µM,u,n
NC(=O)CSC1=Nc2ccccc2C2=NC(CC(=O)NCc3cccs3)C(=O)N12 (stereo not given),n,n,n,n,n,n
COc1ccccc1CNCc1ccc2c(c1)OCO2,x,n,x,u,x,n
COc1ccc2oc(C(=O)N(Cc3ccco3)Cc3cccs3)c(C)c2c1,n,u,x,u,x,n
COc1ccc(Nc2nc(NCc3cccs3)nc3ccsc23)cc1OC,x,25.9µM,x,18.4µM,x,u
O=C(CCCOC(=O)c1c(Cl)ccc(Cl)c1Cl)c1ccc(F)cc1,x,x,x,x,x,n
Cc1cc(=O)oc2cc(OCc3ccc(S(=O)(=O)N4CCOCC4)cc3)ccc12,n,u,n,29µM,n,n
Cc1ccc(Cl)cc1N1CCN(Cc2nc3c([nH]2)c(=O)n(C)c(=O)n3C)CC1,x,x,x,x,x,n
CC(=O)c1ccc(OCc2ccc(Oc3c(Cl)cccc3[N+](=O)[O-])cc2)cc1,n,u,u,u,20µM,n
Cc1nn(-c2ccccc2)c(N)c1N=Nc1ccc2ccccc2c1,u,n,1.1µM,u,n,n
O=C(NC(c1ccc(Cl)cc1)c1cnccn1)C1CCN(Cc2ccccc2)CC1 (stereo not given),x,u,x,u,x,n
Cn1c(=O)c2c(nc(NCCc3ccccc3)n2Cc2ccc(Cl)c(Cl)c2)n(C)c1=O,x,u,x,6.5µM,x,n
CC(Cc1cccnc1)NC(=O)c1cc(COc2c(F)cccc2F)on1 (stereo not given),n,u,n,u,n,n
CN(CC(=O)N1CCCC1)c1nc(-c2ccsc2)nc2ccccc12,x,x,x,x,x,n
COc1ccc(/C=c2\sc3nc(-c4ccccc4)c(-c4ccccc4)n3c2=O)cc1OC,n,u,n,16µM,n,n
COc1cc(C(=O)Nc2nc(-c3cccs3)cs2)cc(OC)c1OC,13µM,23µM,n,13µM,n,n
Cc1c(C(=O)Nc2nccs2)sc2nc(-c3cccs3)cc(C(F)(F)F)c12,u,18µM,0.79µM,23µM,3.2µM,n
COc1ccc(OC)c(-c2csc(NC(=O)C3=NN(c4ccccc4)C(=O)CC3)n2)c1,u,n,n,20.6µM,n,n
CCOC(=O)CNC(=O)CSc1nnc(NC(=O)c2ccc3c(c2)OCO3)s1,u,n,7.1µM,n,u,n
COc1ccc(NC(=O)C2Cc3c(-c4cccc(NC(C)=O)c4)ccnc3O2)cc1 (stereo not given),x,3.66µM,x,3.26µM,x,n
O=C(Nc1ccc([N+](=O)[O-])cc1)c1ccccc1,u,n,n,n,n,n
CCN(CC)S(=O)(=O)c1ccc(-c2csc(=Nc3cccc(C(F)(F)F)c3)n2Cc2ccc3c(c2)OCO3)cc1,x,u,x,9.2µM,x,n
COc1cc(NC(=O)c2nnn(Cc3ccc(SC)cc3)c2N)cc(OC)c1,u,18µM,n,29µM,n,n
COc1ccc(CCC(=O)NCCc2csc(-c3cccc(C)c3)n2)cc1,x,u,x,u,x,n
CCOC(=O)CCNC(=O)N1CCC(Cc2noc(-c3ccncc3)n2)C1 (stereo not given),x,x,x,x,x,n
COC(=O)Cc1ccc(NC(=S)N2CCN(c3ccccn3)CC2)cc1,u,n,n,u,n,n
